For the assay, the system named is LOC_OS01G51400-cb002. Description: thermal shift delta Tm vs DMSO control; higher = stronger stabilization (binding). The conditions noted are these: 12.5 µM; protein concentration 2 µM. An outline of the steps:
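The melting temperature shift given here is a triplicate mean, measured against protein that received only DMSO. Melting temperatures came from Boltzmann fits of differential scanning fluorimetry data on E. coli-expressed, purified rice kinase domain constructs. Each 19.5 μl well contained 2 μM kinase, 100 mM potassium phosphate pH 7.5, 150 mM NaCl, 10% glycerol, 5 × SYPRO Orange and compound in DMSO. Plates were scanned from 25°C to 95°C at 0.05°C/s.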
With `O=C1NC(=O)C(=Cc2ccc(-c3ccc(F)cc3)o2)S1` (stereo in doubt), the “thermal shift delta Tm” value turned out to be 0.18 °C.

`CONC(=O)c1ccccc1Nc1cc(Nc2cc(C)nn2C(C)C)ncc1Cl`: the “thermal shift delta Tm” value came out at 0.4 °C. Regarding `O=C(O)c1ccc2c3c1cccc3c(=O)n1c3ccccc3nc21`, the “thermal shift delta Tm” value is 0 °C. For the compound `OC1CCC(Oc2cccc3cnc(Nc4ccc5nc[nH]c5c4)nc23)CC1` (configuration not stated), the “thermal shift delta Tm” value was determined as 1.07 °C. On to `CN1CCN(Cc2ccc(-c3cnc4[nH]cc(-c5ccc6[nH]ccc6c5)c4c3)cc2)CC1`, for which the “thermal shift delta Tm” value is 0.11 °C. Consider `Cc1cc(N2CCOCC2)cc2[nH]c(-c3c(NC[C@@H](O)c4cccc(Cl)c4)cc[nH]c3=O)nc12`, for which the “thermal shift delta Tm” value stood at 0.28 °C. In the case of `S=C(NCc1ccc2c(c1)OCO2)N1CCN(c2ncnc3c2oc2ccccc23)CC1` [Amuvatinib (MP-470)], the “thermal shift delta Tm” value was 0.31 °C. `COc1cc2c(N3CCN(C(=O)Nc4ccc(OC(C)C)cc4)CC3)ncnc2cc1OCCCN1CCCCC1` [Tandutinib (MLN518)]: the “thermal shift delta Tm” value is 0.02 °C.

For the compound `COc1cc(-c2cc(-c3ccc(N4CCNCC4)cc3)cnc2C)cc(OC)c1OC`, the “thermal shift delta Tm” value was -0.26 °C. For the compound `O=C(Nc1ccc(OC(F)(F)F)cc1)c1sccc1NCc1ccnc2ccccc12`, the “thermal shift delta Tm” value was found to be 0.94 °C.

Turning to `Cc1nc2ccc(-n3ncc(C(=O)c4cc5ccccc5[nH]4)c3N)cc2[nH]1`, the “thermal shift delta Tm” value was 0.05 °C.

In the case of `CC(C)n1ncnc1-c1cn2c(n1)-c1ccc(O[C@@H](C)C(N)=O)cc1OCC2`, the “thermal shift delta Tm” value amounted to 0.1 °C.

Regarding `O=C(O)[C@]1(Cc2cccc(Nc3nccs3)n2)CC[C@@H](Oc2cccc(Cl)c2F)CC1`, the “thermal shift delta Tm” value is -0.7 °C. Take `O=C(O)CCC(=O)Nc1ccc(Br)cn1` [Bikinin]: the “thermal shift delta Tm” value turned out to be 0.37 °C.

On to `CCOc1cc2ncc(C#N)c(Nc3ccc(OCc4ccccn4)c(Cl)c3)c2cc1NC(=O)/C=C/CN(C)C` [Neratinib (HKI-272)], for which the “thermal shift delta Tm” value was found to be 0.27 °C.

In the case of `O=C(Nc1cccc(C(F)(F)F)c1)c1cccc2cc(Oc3cc(CO)ncn3)ccc12`, the “thermal shift delta Tm” value was 0.1 °C.

Take `CC1(C)C=Cc2c(ccc3c2OC[C@@H](c2ccc(O)cc2O)C3)O1` [Glabridin]: the “thermal shift delta Tm” value stood at 1.35 °C. Consider `COc1ccccc1-c1cc(Nc2cccc(CS(N)(=O)=O)c2)ncn1`, for which the “thermal shift delta Tm” value amounted to 0.36 °C. As to `Cc1ccc(C(=O)Nc2ccc(Oc3cc4cnn(C)c4cc3-c3cn[nH]c3)c(F)c2)c(=O)n1-c1ccc(F)cc1`, the “thermal shift delta Tm” value was 0.84 °C. Take `CCS(=O)(=O)c1cccc(-c2cc(C(=O)NC3CCN(C)CC3)c(C)c3[nH]c4ncc(C)cc4c23)c1`: the “thermal shift delta Tm” value was found to be 0.16 °C. As for `CCc1cncnc1N1CCN(Cc2nc3ccc(C(F)(F)F)cc3[nH]2)CC1`, the “thermal shift delta Tm” value was 0.42 °C.

For `Cc1ccc(NC(=O)c2ccc(CN3CCN(C)CC3)cc2)cc1Nc1nccc(-c2cccnc2)n1` [Imatinib (STI571)], the “thermal shift delta Tm” value was found to be 0.14 °C. Regarding `CCn1c(=O)c(-c2ccc(Cl)cc2Cl)cc2cnc(Nc3ccc(N4CCNCC4)c(F)c3)nc21`, the “thermal shift delta Tm” value was -0.48 °C.

As for `COc1cc(N2CCN(C)CC2)ccc1Nc1ncc2c(n1)N(C)c1ccccc1C(=O)N2`, the “thermal shift delta Tm” value was determined as 0.22 °C. Consider `CCn1c(-c2nonc2N)nc2cnc(Oc3cccc(NC(=O)c4ccc(OCCN5CCOCC5)cc4)c3)cc21`, for which the “thermal shift delta Tm” value was 0.31 °C. As to `O=C1Cc2c([nH]c3ccc(Br)cc23)-c2ccccc2N1` [Kenpaullone], the “thermal shift delta Tm” value came to 0.72 °C. Take `COC(=O)Nc1ccc(-c2nc(N3CCOCC3)c3cnn(C4CCN(C(=O)OC)CC4)c3n2)cc1`: the “thermal shift delta Tm” value was -0.05 °C. On to `Nc1ncc(-c2ccnc(Nc3ccncc3)n2)c(CC2CC2)n1`, for which the “thermal shift delta Tm” value was found to be 0.15 °C. Next, `C=CC(=O)Nc1ccc2ncnc(Nc3cccc(Br)c3)c2c1`: 0.29 °C; `COc1nccc(-c2c(-c3ccc(F)cc3)ncn2C2CCC(O)CC2)n1` (configuration not stated): 0.24 °C. In the case of `CC(C)Nc1cc(-c2c[nH]c(C(=O)N[C@H](CO)c3cccc(Cl)c3)c2)c(Cl)cn1`, the “thermal shift delta Tm” value was 0.12 °C.

Take `CN1CCN(Cc2ccc(NC(=O)Nc3ccc(Oc4ccnc(N)n4)cc3)cc2C(F)(F)F)CC1`: the “thermal shift delta Tm” value is 0.2 °C. Take `O=C(NCCO)c1cccc(-c2cc(Nc3ccc(OC(F)(F)F)cc3)ncn2)c1`: the “thermal shift delta Tm” value came out at 0.2 °C. As to `CC(C)(O)CNc1ncc(-c2ccnc(Nc3ccnc(Cl)c3)n2)c(CC2CC2)n1`, the “thermal shift delta Tm” value stood at 0.19 °C.

Turning to `O=C1NC(=O)C(c2ccccc2[N+](=O)[O-])=C1Nc1ccc(O)c(Cl)c1`, the “thermal shift delta Tm” value turned out to be 0.04 °C. `CCOc1cc(N2CCC(O)CC2)ccc1Nc1ncc2c(n1)N(C)c1ccccc1C(=O)N2C`: the “thermal shift delta Tm” value turned out to be 0.06 °C. As for `COc1ccc(-c2ccc3ncc4c(c3c2)n(-c2ccc(N3CCNCC3)c(C(F)(F)F)c2)c(=O)n4C)cn1`, the “thermal shift delta Tm” value was -0.17 °C.

(Values after the supplement of paper PMC9694430.)
